# Calls of active or inactive are those of the source. Unless noted, how the calls were made is not given here.
# What was measured:
# [1] = system: Wnt5a (protein binding on small-molecule microarray); assay: small molecules binding Wnt5a protein – biophysical, small-molecule microarray, 635/667 nm fluorescence, primary screen (AID 1142); details: 635 nm fluorescence, higher = more signal;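 further: fluorescence read at 667 nm with signal to noise per printed feature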
# [2] = ATP-based viability of Huh7 replicon cells – cell-based, CellTiter-Glo luminescence, basal, 48 h, cytotoxicity control for HCV replication inhibitor project, primary screen (AID 1143); details: higher = more signal, called active from +8 up or from −8 down;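 further: Huh7 hepatoma cells carrying a hepatitis C replication reporter with no stimulus; test concentration not given here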
# [3] = Pseudomonas biofilm growth suppression – PAO1 strain, BacTiter-Glo luminescence, LB-PBS, primary screen (AID 1144); details: P. aeruginosa PAO1 biofilm, 12 h, higher = more signal
# [4] = basal CRE-LacZ reporter activity in PC12 – cell-based, unstimulated, primary screen (AID 1145); details: no forskolin, luminescence, 4.5 h, higher = more signal, called active from +8 up or from −8 down
# [5] = forskolin-driven CRE-LacZ activity in PC12 – cell-based, CRE-LacZ reporter, forskolin-stimulated, primary screen (AID 1146); details: luminescence, 4.5 h, higher = more signal, called active from +8 up or from −8 down;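 further: PC12 cells with 6xCRE LacZ reporter stimulated by forskolin 10 µM; beta-galactosidase reporter signal reflecting CREB driven transcription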
# [6] = biological target: Streptavidin (Streptomyces avidinii) (UniProt P22629); assay: compounds binding control protein streptavidin – biophysical, small-molecule microarray, 635/667 nm fluorescence, artefact control for SMM compound annotation, primary screen (AID 1147); details: higher = more signal;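 further: signal reflects streptavidin binding to arrayed compounds as a control protein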
# [7] = probe aInhba binding on compound microarray – biochemical, small-molecule microarray, 635/667 nm fluorescence, primary screen (AID 1148); details: higher = more signal;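 further: score merges 667nm spot fluorescence with signal-to-noise for antibody binding to printed compounds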
# [8] = biological target: Torsin-1A (Homo sapiens) (UniProt O14656); assay: TOR1A wild-type binding on microarray – cell lysate, small-molecule microarray, lysate, 635/667 nm, primary screen (AID 1149); details: COS7 hTOR1A-WT lysate, 635 nm fluorescence, higher = more signal
# [9] = biological target: Torsin-1A (Homo sapiens) (UniProt O14656); assay: torsin A mutant lysate binding on microarrays – cell lysate, small-molecule microarray, COS7 lysate, 635/667 nm fluorescence, primary screen (AID 1150); details: COS7 hTOR1A mutant lysate, 635 nm fluorescence, higher = more signal;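 further: score pools 667 nm emission and signal to noise measuring lysate protein binding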
# [10] = system: Sonic hedgehog protein (Shh); assay: Sonic hedgehog microarray binding compounds – biochemical, small-molecule microarray, 635/667 nm fluorescence, primary screen (AID 1151); details: 635 nm fluorescence, higher = more signal;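 further: Shh protein binding to compounds spotted on small-molecule microarray slides; score combines spot fluorescence intensity with signal-to-noise across triplicate slides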
# [11] = optical density shifts of acrAB sulA E. coli – strain DRC41, OD650, 48 h, E. coli filamentation inducer project, primary screen (AID 1152); details: higher = more signal, called active from +8 up or from −8 down;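 further: E. coli MC1000 strain DRC41 lacking acrAB efflux pump and sulA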
# [12] = probe aLefty1 binding on compound microarray – biochemical, small-molecule microarray, 635/667 nm fluorescence, primary screen (AID 1153); details: higher = more signal;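 further: score merges spot fluorescence with signal-to-noise ratio from the scanned slide images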
# [13] = plasmodial surface anion channel blockers, osmotic lysis – cell-based, P. falciparum Indochina, OD700, 1 h, primary screen (AID 1154); details: P. falciparum Indochina infected RBC osmotic lysis, higher = more signal, called active from +8 up or from −8 down
# [14] = plasmodial surface anion channel blockers, osmotic lysis – cell-based, P. falciparum Indochina, OD700, 2 h, primary screen (AID 1155);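 further: lysis reports solute entry through the parasite surface anion channel PSAC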; details: P. falciparum Indochina infected erythrocytes, higher = more signal, called active from +8 up or from −8 down
# [15] = changes in parasitized red cell lysis, either direction – P. falciparum Indochina, OD700, 3 h, PSAC antagonist project, primary screen (AID 1156); details: P. falciparum-infected erythrocytes, osmotic lysis, higher = more signal, called active from +8 up or from −8 down
# [16] = plasmodial surface anion channel blockers, osmotic lysis – cell-based, P. falciparum Indochina, OD700, 18 h, primary screen (AID 1157); details: P. falciparum Indochina infected erythrocytes, osmotic lysis OD700, 18 h; higher = more signal, called active from +8 up or from −8 down
# [17] = S6 kinase pathway phospho-S6 level changes – cell-based, A549, cytoblot, luminescence, serum-stimulated, primary screen (AID 1158); details: 5 h, higher = more signal;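 further: serum-stimulated A549 lung adenocarcinoma cells; signal is phosphorylated S6 detected by cytoblot immunostaining with HRP secondary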
# [18] = biological target: NADPH oxidase 2 (Homo sapiens) (UniProt P04839); assay: compounds shifting NOX2 Amplex Red fluorescence – cell-based, HEK293-NOX2, PMA-stimulated, NOX inhibitor project, primary screen (AID 1159); details: 45 min, higher = more signal, called active from +8 up or from −8 down; further: test concentration not given here
# [19] = biological target: NADPH oxidase 4 (Homo sapiens) (UniProt Q9NPH5); assay: compounds shifting NOX4 Amplex Red fluorescence – cell-based, HEK293-NOX4, tetracycline-induced, NOX inhibitor project, primary screen (AID 1160); details: HEK293-NOX4, Amplex Red H2O2 fluorescence, 45 min; higher = more signal, called active from +8 up or from −8 down
# [20] = biological target: NADPH oxidase 5 (Homo sapiens) (UniProt Q96PH1); assay: compounds shifting NOX5 Amplex Red fluorescence – cell-based, HEK293-NOX5, NOX inhibitor project, primary screen (AID 1161); details: HEK293-NOX5, ionomycin, 45 min, higher = more signal
# Sequence of NADPH oxidase 5 (Homo sapiens) (Q96PH1 whole entry, looked up): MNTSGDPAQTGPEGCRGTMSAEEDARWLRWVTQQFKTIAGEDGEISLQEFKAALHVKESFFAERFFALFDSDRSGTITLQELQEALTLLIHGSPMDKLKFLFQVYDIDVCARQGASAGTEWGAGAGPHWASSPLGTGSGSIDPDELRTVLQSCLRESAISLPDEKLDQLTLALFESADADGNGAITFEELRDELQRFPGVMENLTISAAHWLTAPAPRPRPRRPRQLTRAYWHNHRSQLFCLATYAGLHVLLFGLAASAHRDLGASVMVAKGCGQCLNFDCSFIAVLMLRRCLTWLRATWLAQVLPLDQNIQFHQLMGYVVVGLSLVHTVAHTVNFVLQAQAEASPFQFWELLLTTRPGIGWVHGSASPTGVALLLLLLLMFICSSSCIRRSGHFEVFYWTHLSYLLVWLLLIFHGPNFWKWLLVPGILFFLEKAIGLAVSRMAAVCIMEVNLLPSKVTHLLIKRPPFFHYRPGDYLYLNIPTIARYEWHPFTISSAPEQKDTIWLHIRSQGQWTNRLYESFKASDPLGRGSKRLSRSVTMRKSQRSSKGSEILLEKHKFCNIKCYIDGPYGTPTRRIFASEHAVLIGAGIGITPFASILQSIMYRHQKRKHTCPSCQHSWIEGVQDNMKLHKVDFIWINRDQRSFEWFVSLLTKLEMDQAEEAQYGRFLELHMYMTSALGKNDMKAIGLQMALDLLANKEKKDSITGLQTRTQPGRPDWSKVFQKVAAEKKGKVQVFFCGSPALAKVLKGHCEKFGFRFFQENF
# Sequence of NADPH oxidase 4 (Homo sapiens) (Q9NPH5 whole entry, looked up): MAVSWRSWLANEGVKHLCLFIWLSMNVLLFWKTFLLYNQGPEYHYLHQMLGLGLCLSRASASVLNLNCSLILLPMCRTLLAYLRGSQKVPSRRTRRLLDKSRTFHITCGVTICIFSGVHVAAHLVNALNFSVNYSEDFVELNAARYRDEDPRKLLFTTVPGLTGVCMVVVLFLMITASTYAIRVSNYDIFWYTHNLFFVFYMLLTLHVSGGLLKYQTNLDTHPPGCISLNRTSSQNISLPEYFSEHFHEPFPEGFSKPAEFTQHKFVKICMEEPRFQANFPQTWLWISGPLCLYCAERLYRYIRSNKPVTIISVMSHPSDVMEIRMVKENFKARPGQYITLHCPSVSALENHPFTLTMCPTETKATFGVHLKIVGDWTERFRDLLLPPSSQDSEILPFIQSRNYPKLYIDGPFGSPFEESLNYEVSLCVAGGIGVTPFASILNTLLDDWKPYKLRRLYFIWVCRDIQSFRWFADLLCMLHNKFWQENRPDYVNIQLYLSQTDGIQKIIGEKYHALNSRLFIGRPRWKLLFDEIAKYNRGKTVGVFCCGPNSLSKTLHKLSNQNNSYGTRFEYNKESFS
# Sequence of Streptavidin (Streptomyces avidinii) (P22629 whole entry, looked up): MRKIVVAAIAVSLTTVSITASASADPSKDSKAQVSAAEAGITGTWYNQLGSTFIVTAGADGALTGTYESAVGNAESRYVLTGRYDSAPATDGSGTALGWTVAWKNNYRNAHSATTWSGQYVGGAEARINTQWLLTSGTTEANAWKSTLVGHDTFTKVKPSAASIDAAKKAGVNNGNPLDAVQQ
# Sequence of NADPH oxidase 2 (Homo sapiens) (P04839 whole entry, looked up): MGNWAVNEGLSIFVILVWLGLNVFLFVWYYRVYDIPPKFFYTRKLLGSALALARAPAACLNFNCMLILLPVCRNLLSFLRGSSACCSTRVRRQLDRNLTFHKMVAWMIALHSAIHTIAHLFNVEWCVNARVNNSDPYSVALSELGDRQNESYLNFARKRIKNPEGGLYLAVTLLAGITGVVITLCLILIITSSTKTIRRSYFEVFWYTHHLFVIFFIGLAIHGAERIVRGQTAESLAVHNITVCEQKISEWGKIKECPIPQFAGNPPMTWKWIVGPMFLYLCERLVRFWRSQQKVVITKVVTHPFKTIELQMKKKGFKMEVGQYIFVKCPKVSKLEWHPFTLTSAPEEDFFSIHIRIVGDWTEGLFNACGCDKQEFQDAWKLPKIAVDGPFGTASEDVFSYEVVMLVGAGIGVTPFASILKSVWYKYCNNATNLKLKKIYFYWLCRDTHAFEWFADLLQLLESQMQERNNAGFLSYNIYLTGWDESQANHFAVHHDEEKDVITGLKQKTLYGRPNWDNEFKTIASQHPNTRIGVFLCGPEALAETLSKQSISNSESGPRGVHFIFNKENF
# Sequence of Torsin-1A (Homo sapiens) (O14656 whole entry, looked up): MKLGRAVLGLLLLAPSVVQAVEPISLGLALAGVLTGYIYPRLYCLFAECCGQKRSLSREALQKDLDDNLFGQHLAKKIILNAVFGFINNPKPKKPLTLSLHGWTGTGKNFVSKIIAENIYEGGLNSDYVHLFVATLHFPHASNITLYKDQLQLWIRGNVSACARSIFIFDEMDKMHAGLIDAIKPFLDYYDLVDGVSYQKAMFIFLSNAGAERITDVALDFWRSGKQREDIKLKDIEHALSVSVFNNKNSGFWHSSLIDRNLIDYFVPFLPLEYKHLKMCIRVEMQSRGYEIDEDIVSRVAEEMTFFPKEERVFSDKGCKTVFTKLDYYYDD
Structure (SMILES),composite z-score [1],z-score [2],z-score [3],z-score [4],z-score [5],composite z-score [6],composite z-score [7],composite z-score [8],composite z-score [9],composite z-score [10],z-score [11],composite z-score [12],z-score [13],z-score [14],z-score [15],z-score [16],z-score [17],z-score [18],z-score [19],z-score [20]
O=C1C2C=CC(C(O)c3ccc(F)cc3)N(n3cnnc3)C2C(=O)N1Cc1ccccc1 (stereo not given),-0.0707,-3.57 (inactive),-0.488 (inactive),-0.527 (inactive),-0.0197 (inactive),-0.0183,0.0383,-0.216,0.461,-0.428,-0.792 (inactive),0.041,0.138 (inactive),-0.995 (inactive),0.987 (inactive),-2.02 (inactive),1.2,-3.1 (inactive),-1.12 (inactive),-4.43
C=C(C)C1CCC(C(O)C2C=CC3C(=O)N(C)C(=O)C3N2N2CCCCC2)CC1 (stereo not given),0.467,0.635 (inactive),-0.0283 (inactive),0.622 (inactive),0.924 (inactive),1.61,0.143,0.476,1.34,0.758,-1.09 (inactive),0.336,1.23 (inactive),0.737 (inactive),0.302 (inactive),1.37 (inactive),-1.41,-0.128 (inactive),0.773 (inactive),0.0159
CC(C)Cc1ccc(CN2CC[C@@H](NC(=O)Nc3ccccc3)C2)cc1,0.0405,-8.72 (active),-0.00187 (inactive),0.757 (inactive),-0.269 (inactive),-0.0067,-0.148,0.257,0.274,0.826,-3.31 (inactive),-0.191,1.96 (inactive),0.981 (inactive),1.84 (inactive),0.575 (inactive),-1.03,-0.507 (inactive),-0.351 (inactive),-1.88
CCOC(=O)C[C@H]1[C@H](OC(=O)c2cc3ccccc3oc2=O)[C@@H](NC(=O)c2ccc(-c3ccccc3)cc2)c2cc(OCCCO)ccc2N1C(=O)c1ccc2ccccc2n1,0.355,-0.168 (inactive),-1.1 (inactive),1.03 (inactive),0.644 (inactive),0.207,0.166,0.626,0.572,1.84,-0.216 (inactive),0.132,3.37 (inactive),1.07 (inactive),0.723 (inactive),0.523 (inactive),-0.577,0.858 (inactive),0.688 (inactive),1.11
CC1=C[C@@]2(CO)C(=O)[C@]3(CO3)[C@@H]1[C@H]1[C@]2(C)C=C(CO)C(=O)[C@]12CO2,0.129,-0.0354 (inactive),-0.108 (inactive),0.314 (inactive),1.51 (inactive),0.006,-0.103,0.145,0.171,0.265,0.806 (inactive),-0.148,0.0442 (inactive),0.446 (inactive),0.429 (inactive),0.156 (inactive),-0.0631,-0.35 (inactive),-1.07 (inactive),-1.14
Cc1ccc(S[C@]2(C(=O)O)CC(=O)N(Cc3cc(C(F)(F)F)cc(C(F)(F)F)c3)[C@@H]2c2ccc(CO)cc2)cc1,-0.256,0.0756 (inactive),-0.00769 (inactive),0.621 (inactive),0.573 (inactive),-0.882,-0.128,-0.272,-0.62,-1.26,-1.21 (inactive),-0.239,2.76 (inactive),1.01 (inactive),1.44 (inactive),0.769 (inactive),-0.482,0.86 (inactive),-0.271 (inactive),0.0502
O=C1N(Cc2ccccc2)Cc2ccccc2[C@@H]2OC(c3ccc(OCCCO)cc3)=N[C@]12CCS(=O)(=O)c1ccccc1,0.534,-2.33 (inactive),0.245 (inactive),3.78 (inactive),-0.832 (inactive),0.379,0.0742,0.529,0.489,1.42,-0.715 (inactive),0.547,21.2 (active),4.09 (inactive),2.99 (inactive),0.492 (inactive),0.0549,-0.146 (inactive),1.23 (inactive),1.03
NC(=O)NCC#Cc1ccc2c(c1)[C@]1(C(=O)N2)[C@H](C(=O)O)[C@H]2C(=O)O[C@H](c3ccccc3)[C@H](c3ccccc3)N2[C@@H]1c1ccc(OCCO)cc1,0.0755,-0.175 (inactive),-0.015 (inactive),-0.195 (inactive),-0.746 (inactive),1.15,-0.102,-0.0721,0.588,0.135,0.215 (inactive),-0.147,3.93 (inactive),0.523 (inactive),0.643 (inactive),0.247 (inactive),0.235,2.78 (inactive),1.14 (inactive),-0.0124
COCCOC(=O)N1C(=O)[C@@]2(c3cc(C#CC4=CCCCC4)ccc31)[C@H](c1ccccc1OCCO)N1[C@H](c3ccccc3)[C@H](c3ccccc3)OC(=O)[C@H]1[C@@H]2C(=O)Nc1nc2ccccc2s1,0.632,-2.06 (inactive),0.305 (inactive),-0.0526 (inactive),0.687 (inactive),0.827,0.0497,0.881,0.344,1.27,-0.541 (inactive),0.287,3.53 (inactive),1.72 (inactive),-0.507 (inactive),1.54 (inactive),-0.168,1.59 (inactive),0.571 (inactive),1.41
CN(C)C(=O)C1N=C(c2ccc(OCCCO)cc2)N(c2ccccc2)O1 (stereo not given),1.15,-1.17 (inactive),0.265 (inactive),0.0451 (inactive),-0.102 (inactive),-0.151,0.0658,1.19,1.56,2.03,0.975 (inactive),0.0509,18.3 (active),2.14 (inactive),0.0521 (inactive),0.325 (inactive),0.296,-4.12 (inactive),-0.509 (inactive),-1.12
COCCOC(=O)N1C(=O)[C@@]2(c3cc(C#CC4=CCCCC4)ccc31)[C@H](c1ccc(OCCO)cc1)N1[C@H](c3ccccc3)[C@H](c3ccccc3)OC(=O)[C@H]1[C@@H]2C(=O)NC[C@H](O)c1ccccc1,0.552,-2.18 (inactive),0.698 (inactive),0.354 (inactive),-0.224 (inactive),0.785,0.801,0.818,0.51,1.85,-0.149 (inactive),1.43,2.35 (inactive),1.31 (inactive),-0.352 (inactive),0.482 (inactive),0.245,1.36 (inactive),0.849 (inactive),1.44
COC(=O)c1nc2oc1CC[C@@H](CO)NC(=O)N(C)Cc1cnnn1C[C@H](Cc1ccccc1)NC2=O,-0.202,-0.0922 (inactive),-1.19 (inactive),0.484 (inactive),-0.826 (inactive),-0.65,-0.268,-0.182,-0.533,0.272,2.17 (inactive),-0.101,1.23 (inactive),0.656 (inactive),1.2 (inactive),0.409 (inactive),0.688,-0.524 (inactive),1.35 (inactive),0.371
C=C[C@@H](OC)[C@H](OC(=O)Nc1ccc(SC)cc1)c1ccc(O)c(F)c1,0.183,-1.57 (inactive),-1.04 (inactive),0.847 (inactive),0.425 (inactive),-0.376,0.0679,0.242,0.679,1.14,-1.51 (inactive),0.44,24.7 (active),7.57 (inactive),2.98 (inactive),1.31 (inactive),-0.618,-2.6 (inactive),-2.4 (inactive),-1.26
CC(C)(C)OC(=O)CC[C@]1(C(=O)NCc2ccccc2)N=C(c2ccc(OCCCO)cc2)O[C@H]1c1ccccc1CN=[N+]=[N-],1.3,-3.05 (inactive),-0.368 (inactive),0.344 (inactive),-0.156 (inactive),1.2,0.138,0.245,0.895,1.36,0.829 (inactive),0.146,25.3 (active),12.3 (active),3.22 (inactive),1.65 (inactive),0.224,-0.174 (inactive),-0.533 (inactive),-1.47
C=CC1c2cc(O)c(OC)cc2CCN1Cc1cc2c(cc1Br)OCO2 (stereo not given),-0.158,-5.24 (inactive),0.0937 (inactive),0.299 (inactive),0.962 (inactive),-0.361,-0.128,1.34,0.587,0.672,-1.93 (inactive),0.274,15.1 (active),3.15 (inactive),1.57 (inactive),1.01 (inactive),0.0469,-6.22 (inactive),-3.87 (inactive),-4.16
COC(=O)[C@H](Cc1ccccc1)N1CC(/C=C/C2CC2)=C[C@H]1[C@H](O)Cc1ccccc1,-0.0412,-2.83 (inactive),0.954 (inactive),2.1 (inactive),18.9 (active),0.626,-0.0523,0.211,0.188,0.593,-0.555 (inactive),-0.012,1.74 (inactive),0.714 (inactive),-0.377 (inactive),0.5 (inactive),0.184,-4.7 (inactive),-0.819 (inactive),-0.607
CN1C(=O)C2C=CC(C(O)c3cccc4ccccc34)N(N3CCCCC3)C2C1=O (stereo not given),0.156,0.64 (inactive),0.32 (inactive),-0.136 (inactive),0.0556 (inactive),1.85,0.0582,0.613,0.781,0.169,-1.57 (inactive),-0.0798,0.669 (inactive),0.958 (inactive),-0.284 (inactive),0.878 (inactive),-1.32,-0.671 (inactive),-1.97 (inactive),-0.766

# — PubChem BioAssay
